# Test results: PubChem BioAssay (NCI)
# About 83,000 compounds went through this panel and 20% of them were active in at least one assay; those are over-represented in the sample as a whole.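 Values shown are percent growth following 48 h exposure of cells in 96-well plates to a single concentration of compound; below 10 was considered active.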 A number with no mark means an inactive call. Active and inactive are the calls of the source.
# Key:
# Experiment in all cases: NCI-60 one-dose screen, 48 h (100 = growth as untreated, 0 = no growth, -100 = all killed)
# Details in all cases: 10 µM unless noted
# T-47D breast = system: T-47D breast
# BT-549 breast = system: BT-549 breast
# MDA-MB-435 melanoma = system: MDA-MB-435 melanoma
# SW-620 colon = system: SW-620 colon
# MCF7 breast = system: MCF7 breast
# HCT-116 colon = system: HCT-116 colon
# HCC-2998 colon = system: HCC-2998 colon
# KM12 colon = system: KM12 colon
Compound,growth (T-47D breast),growth (BT-549 breast),growth (MDA-MB-435 melanoma),growth (SW-620 colon),growth (MCF7 breast),growth (HCT-116 colon),growth (HCC-2998 colon),growth (KM12 colon)
CCNc1nc2ccc(Nc3ccnc4cc(Cl)ccc34)cc2[nH]1,100%,86.8%,93.1%,57.8%,45.1%,17.3%,84.1%,67%
C=C1C(=O)O[C@H]2[C@H]1CC/C(CNS(=O)(=O)c1cccc3ccccc13)=C\CC[C@@]1(C)O[C@@H]21,24.5%,37.2%,38.1%,-34.9% (active),16.2%,-60.7% (active),71.5%,85%
CC(=O)O[C@H]1Cc2c([nH]c3ccccc23)[C@@H](c2ccc(Cl)cc2)N1C(=O)CCNC(C)(C)C,74.3%,53.7%,70%,61.1%,34.3%,20.8%,60.3%,66.6%
CC(=O)Oc1ccc(/C=N/NC(N)=S)nc1,52%,32.7%,87%,60.9%,18.4%,70.1%,55%,76.5%
COc1ccc(Cc2cnc(NC(=O)c3ccc4c(c3)OCCO4)s2)cc1,42.8%,43.6%,4.11% (active),31.4%,9.58% (active),7.75% (active),18.8%,10.3%
CCOC(=O)CC1CSC(N/N=C/c2ccc(-n3cccn3)cc2)=N1 (stereo unspecified),106%,116%,110%,106%,98.1%,98.7%,103%,103%
N#C/C(=C\c1ccccn1)c1nc2cc(Cl)ccc2s1,27.7%,33.3%,74.7%,77.5%,37.1%,55%,92.7%,96.2%
C=C(C)[C@@H]1CC[C@]2(C(=O)N3CCN(C)CC3)CC[C@]3(C)[C@H](CC[C@@H]4[C@@]5(C)C/C(=C/c6cccnc6)C(=O)C(C)(C)[C@@H]5CC[C@]43C)[C@@H]12,54.2%,83.2%,69.4%,48.1%,27.2%,25.3%,77.5%,54.7%
CC1(C)CC(=O)C2=C(C1)N(c1ccc(F)cc1F)C(N)=C(C#N)C2c1cc(Br)ccc1F (stereo unspecified),110%,106%,101%,89.6%,95%,80.9%,107%,88.7%
C#Cc1cccc(NC(=O)Nc2cccc(NC(=O)CCl)c2)c1,27.8% [8.25 µM],-15.1% [8.25 µM] (active),-39.8% [8.25 µM] (active),-42.3% [8.25 µM] (active),4.65% [8.25 µM] (active),2.24% [8.25 µM] (active),93.6% [8.25 µM],32.9% [8.25 µM]
COc1ccccc1NS(=O)(=O)c1cccc(C(=O)Nc2ccc(Br)cc2)c1,21.2%,37.2%,35.3%,55.1%,32.5%,37.9%,57.5%,34.6%
O=[N+]([O-])c1ccc(N=Nc2cc(S(=O)(=O)O)c3cccc(S(=O)(=O)O)c3c2O)cc1,108%,105%,86%,112%,97.7%,97.7%,112%,118%
O=C(CCN1CCCC1)Nc1ccc2c(NCCCc3ccccc3)c3ccccc3nc2c1,11.6%,47.7%,-87.8% (active),-63.3% (active),-44.3% (active),-63.5% (active),2.16% (active),-10% (active)
CC(=O)c1cc2c(N)c(C(=O)Nc3cccc4ccncc34)sc2nc1C,97.1%,102%,6.83% (active),101%,83.7%,102%,107%,101%
CCN(CC)CCOc1ccc(NC(=O)C(C(C)C)N2C(=O)/C(=C/c3ccc(Br)cc3)SC2=S)cc1 (stereo unspecified),93.1%,110%,97%,41.9%,19.3%,-24.8% (active),73%,99.4%
N#CC1=C(N)Oc2c(cnn2-c2ccc([N+](=O)[O-])cc2[N+](=O)[O-])C1c1ccccc1 (stereo unspecified),98%,107%,101%,96.2%,97%,100%,101%,101%
O=C(NCCNc1nccc(-c2c(-c3cccc(F)c3)nc3sccn23)n1)c1ccc(Cl)cc1,49%,75.9%,32.1%,65.2%,27.7%,33%,90.1%,62.8%
Cc1nn(-c2ccccc2)c(Oc2c(Cl)cccc2Cl)c1/C=N/N=c1\sc2ccccc2n1C,47.2%,63.6%,64.6%,34.7%,45.5%,30.1%,71.4%,44.3%
O=C(/C=C/c1ccc[nH]1)c1ccc(-n2ccc(C(F)(F)F)n2)c(F)c1,70.9%,-2.69% (active),99.3%,103%,30.9%,85.6%,94.2%,29.6%
CCOC(=O)c1cc(C(=O)c2ccc(OC)c(OC)c2)n2ccc(/C=C/c3cc[n+](CC(=O)c4ccc(OC)c(OC)c4)cc3)cc12,89.9%,96.6%,99.4%,96.7%,91.1%,89.7%,98.8%,100%
O=S(=O)(NCCNc1nccc(-c2c(-c3cccc(F)c3)nc3sccn23)n1)c1ccccc1,18.8%,50.4%,17.4%,44.5%,21.7%,22.7%,66.4%,28.8%
C=C1C(=O)O[C@H]2[C@H]1CC/C(CNC(=O)/C=C/c1ccccc1)=C\CC[C@@]1(C)O[C@@H]21,-12.1% (active),-56.8% (active),-8.54% (active),-68.4% (active),-22.2% (active),-58.9% (active),-7.49% (active),76.5%
O=C(c1nc2ccccc2[nH]1)C1C(c2ccc(Br)cc2)C2CC3CCCC[C@H]3N2[C@@]12C(=O)Nc1cc(Cl)ccc12 (stereo partly specified),29.1%,71.6%,23.7%,31.2%,16%,21.1%,39.7%,37.9%
O=S(=O)(NCCNc1nccc(-c2c(-c3cccc(O)c3)nc3occn23)n1)c1ccccc1,74%,96%,28.5%,103%,49.4%,53.8%,113%,83.3%
CCOC(=O)c1cc(C#N)n2ccc3ccccc3c12,104%,113%,99.1%,97.9%,95.7%,108%,106%,100%
COC(=O)c1ccc2c(c1)[n+](=O)c(C(C)=O)c(C(F)(F)F)n2[O-],-73.6% (active),-19.6% (active),0.455% (active),18.1%,-50.3% (active),-98% (active),-86.9% (active),-93.5% (active)
C=C(C)[C@@H]1CC[C@]2(C(=O)N3CCN(C)CC3)CC[C@]3(C)[C@H](CC[C@@H]4[C@@]5(C)C/C(=C/c6ccncc6)C(=O)C(C)(C)[C@@H]5CC[C@]43C)[C@@H]12,48.3%,66.3%,56.4%,39.6%,19%,17.6%,62.5%,51.3%
